Reference: paper doi:10.1101/2024.03.05.583629

What follows are sequences tested against pT7_6His-AlfaTag-HOXD13 (human, UniProt P35453 263-343) (assay: PADIT-seq). Conditions: dsDNA, one strand shown.
pT7_6His-AlfaTag-HOXD13, sequence (P35453 263-343): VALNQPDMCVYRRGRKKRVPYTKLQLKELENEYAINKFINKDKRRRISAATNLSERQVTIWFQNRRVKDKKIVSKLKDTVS

Row | Sequence | binding signal [log2FC]
1 | CTCGAGGATATCAAGATCTGGCCTCGGCATGCCACGCGGAACCTCTAGCTAGCCGACTCACTATAGGGATAATCGCCCTGAGCAAAGACC | -1.08 ± 0.113
2 | CTCGAGGATATCAAGATCTGGCCTCGGCTTTTTACCCGGAACCTCTAGCTAGCCGACTCACTATAGGGATAATCGCCCTGAGCAAAGACC | -0.11 ± 0.103
3 | CTCGAGGATATCAAGATCTGGCCTCGGCATTTTACCAGGAACCTCTAGCTAGCCGACTCACTATAGGGATAATCGCCCTGAGCAAAGACC | 0.505 ± 0.0919
4 | CTCGAGGATATCAAGATCTGGCCTCGGCCGCTGACGCGGAACCTCTAGCTAGCCGACTCACTATAGGGATAATCGCCCTGAGCAAAGACC | -0.995 ± 0.158
5 | CTCGAGGATATCAAGATCTGGCCTCGGCTATATAAAAGGAACCTCTAGCTAGCCGACTCACTATAGGGATAATCGCCCTGAGCAAAGACC | 2.63 ± 0.0902
6 | CTCGAGGATATCAAGATCTGGCCTCGGCCAGTTAAAAGGAACCTCTAGCTAGCCGACTCACTATAGGGATAATCGCCCTGAGCAAAGACC | 2 ± 0.0881
7 | CTCGAGGATATCAAGATCTGGCCTCGGCGAGATAAAAGGAACCTCTAGCTAGCCGACTCACTATAGGGATAATCGCCCTGAGCAAAGACC | 0.43 ± 0.0919
8 | CTCGAGGATATCAAGATCTGGCCTCGGCATTTTACCTGGAACCTCTAGCTAGCCGACTCACTATAGGGATAATCGCCCTGAGCAAAGACC | -0.0491 ± 0.129
9 | CTCGAGGATATCAAGATCTGGCCTCGGCCTTTTATGAGGAACCTCTAGCTAGCCGACTCACTATAGGGATAATCGCCCTGAGCAAAGACC | 3.45 ± 0.0923
10 | CTCGAGGATATCAAGATCTGGCCTCGGCCGCAGTCGCGGAACCTCTAGCTAGCCGACTCACTATAGGGATAATCGCCCTGAGCAAAGACC | -1.09 ± 0.145
11 | CTCGAGGATATCAAGATCTGGCCTCGGCCTTTTAGGCGGAACCTCTAGCTAGCCGACTCACTATAGGGATAATCGCCCTGAGCAAAGACC | -0.31 ± 0.108
12 | CTCGAGGATATCAAGATCTGGCCTCGGCGTTTTAATGGGAACCTCTAGCTAGCCGACTCACTATAGGGATAATCGCCCTGAGCAAAGACC | 2.46 ± 0.0744
13 | CTCGAGGATATCAAGATCTGGCCTCGGCACTCTAAAAGGAACCTCTAGCTAGCCGACTCACTATAGGGATAATCGCCCTGAGCAAAGACC | 0.139 ± 0.11
14 | CTCGAGGATATCAAGATCTGGCCTCGGCGTTGTAAAAGGAACCTCTAGCTAGCCGACTCACTATAGGGATAATCGCCCTGAGCAAAGACC | 2.39 ± 0.0772
15 | CTCGAGGATATCAAGATCTGGCCTCGGCCAATTAAAAGGAACCTCTAGCTAGCCGACTCACTATAGGGATAATCGCCCTGAGCAAAGACC | 2.77 ± 0.0792
16 | CTCGAGGATATCAAGATCTGGCCTCGGCTTTTTAGACGGAACCTCTAGCTAGCCGACTCACTATAGGGATAATCGCCCTGAGCAAAGACC | -0.513 ± 0.133
17 | CTCGAGGATATCAAGATCTGGCCTCGGCGTTTTACTAGGAACCTCTAGCTAGCCGACTCACTATAGGGATAATCGCCCTGAGCAAAGACC | 2.96 ± 0.0769
18 | CTCGAGGATATCAAGATCTGGCCTCGGCGTTTTACTCGGAACCTCTAGCTAGCCGACTCACTATAGGGATAATCGCCCTGAGCAAAGACC | 0.701 ± 0.0889
19 | CTCGAGGATATCAAGATCTGGCCTCGGCCTATTAAAAGGAACCTCTAGCTAGCCGACTCACTATAGGGATAATCGCCCTGAGCAAAGACC | 3.05 ± 0.0763
20 | CTCGAGGATATCAAGATCTGGCCTCGGCCCGATAAAAGGAACCTCTAGCTAGCCGACTCACTATAGGGATAATCGCCCTGAGCAAAGACC | 1.27 ± 0.0909

Row | Sequence | binding signal [log2FC]
21 | CTCGAGGATATCAAGATCTGGCCTCGGCCTTTTAGCCGGAACCTCTAGCTAGCCGACTCACTATAGGGATAATCGCCCTGAGCAAAGACC | -0.235 ± 0.0913
22 | CTCGAGGATATCAAGATCTGGCCTCGGCCTTTTAAGTGGAACCTCTAGCTAGCCGACTCACTATAGGGATAATCGCCCTGAGCAAAGACC | 1.38 ± 0.0835
23 | CTCGAGGATATCAAGATCTGGCCTCGGCTACTTAAAAGGAACCTCTAGCTAGCCGACTCACTATAGGGATAATCGCCCTGAGCAAAGACC | 0.982 ± 0.0923
24 | CTCGAGGATATCAAGATCTGGCCTCGGCTTTTTACTCGGAACCTCTAGCTAGCCGACTCACTATAGGGATAATCGCCCTGAGCAAAGACC | 0.725 ± 0.0977
25 | CTCGAGGATATCAAGATCTGGCCTCGGCAGTCTAAAAGGAACCTCTAGCTAGCCGACTCACTATAGGGATAATCGCCCTGAGCAAAGACC | -0.665 ± 0.0999
26 | CTCGAGGATATCAAGATCTGGCCTCGGCGTTTTATCAGGAACCTCTAGCTAGCCGACTCACTATAGGGATAATCGCCCTGAGCAAAGACC | 2.41 ± 0.0928
27 | CTCGAGGATATCAAGATCTGGCCTCGGCATTTTATAGGGAACCTCTAGCTAGCCGACTCACTATAGGGATAATCGCCCTGAGCAAAGACC | 3.25 ± 0.0782
28 | CTCGAGGATATCAAGATCTGGCCTCGGCATTTTAAAAGGAACCTCTAGCTAGCCGACTCACTATAGGGATAATCGCCCTGAGCAAAGACC | 2.49 ± 0.0611
29 | CTCGAGGATATCAAGATCTGGCCTCGGCCATTTAAAAGGAACCTCTAGCTAGCCGACTCACTATAGGGATAATCGCCCTGAGCAAAGACC | 2.3 ± 0.0841
30 | CTCGAGGATATCAAGATCTGGCCTCGGCGTGATAAAAGGAACCTCTAGCTAGCCGACTCACTATAGGGATAATCGCCCTGAGCAAAGACC | 1.99 ± 0.0801
31 | CTCGAGGATATCAAGATCTGGCCTCGGCATAATAAAAGGAACCTCTAGCTAGCCGACTCACTATAGGGATAATCGCCCTGAGCAAAGACC | 2.68 ± 0.0776
32 | CTCGAGGATATCAAGATCTGGCCTCGGCACGATAAAAGGAACCTCTAGCTAGCCGACTCACTATAGGGATAATCGCCCTGAGCAAAGACC | 1.32 ± 0.0937
33 | CTCGAGGATATCAAGATCTGGCCTCGGCTTTTTACTGGGAACCTCTAGCTAGCCGACTCACTATAGGGATAATCGCCCTGAGCAAAGACC | 2.73 ± 0.0875
34 | CTCGAGGATATCAAGATCTGGCCTCGGCTTTTTAGGTGGAACCTCTAGCTAGCCGACTCACTATAGGGATAATCGCCCTGAGCAAAGACC | -0.0749 ± 0.107
35 | CTCGAGGATATCAAGATCTGGCCTCGGCTAGCCACGCGGAACCTCTAGCTAGCCGACTCACTATAGGGATAATCGCCCTGAGCAAAGACC | -1.07 ± 0.127
36 | CTCGAGGATATCAAGATCTGGCCTCGGCGTGGTAAAAGGAACCTCTAGCTAGCCGACTCACTATAGGGATAATCGCCCTGAGCAAAGACC | 1.02 ± 0.077
37 | CTCGAGGATATCAAGATCTGGCCTCGGCGCGCTAAAAGGAACCTCTAGCTAGCCGACTCACTATAGGGATAATCGCCCTGAGCAAAGACC | -0.366 ± 0.0916
38 | CTCGAGGATATCAAGATCTGGCCTCGGCATTTTATTAGGAACCTCTAGCTAGCCGACTCACTATAGGGATAATCGCCCTGAGCAAAGACC | 3.28 ± 0.0692
39 | CTCGAGGATATCAAGATCTGGCCTCGGCATTTTATCAGGAACCTCTAGCTAGCCGACTCACTATAGGGATAATCGCCCTGAGCAAAGACC | 2.32 ± 0.0735
